These results are taken from PubChem BioAssay (NCI).

Compounds without any hit were thinned out: in the full panel of roughly 83,000, 20% have a hit.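 Note: values are percent growth. 100 is the growth of untreated cells, values between 100 and 0 indicate rising inhibition; between -100 and 0 indicates cell death.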 A number with no mark means an inactive call. The calls were made as follows: active = growth percent below 10; inactive = the rest.

The test relates to UACC-62 melanoma. In words: NCI-60 one-dose screen, 48 h (100 = growth as untreated, 0 = no growth, -100 = all killed). As to conditions: 10 µM unless noted.
Take `CC1CC(C)S(=O)(=O)C1` (configuration not stated): the growth was 92.9%.

Regarding `Nc1c(Br)cc(O)c2c1C(=O)c1ccccc1C2=O`, the growth is 87.4%.

As for `NC(CO)(CO)c1ccccc1`, the growth was 101%.

Consider `CC(C)N1CC(=O)N2CSCC2C1=O` (configuration not stated), for which the growth is 104%.

With `CCNC(=O)OCCc1c2ccccc2nc2ccccc12`, the growth was 99.1%.

`CCN(CC)CCN1CNC(=S)NC1`: the growth was 105%.

In the case of `Oc1cc(O)c2c(c1)O[C@H](c1ccc(O)c(O)c1)[C@@H](O)C2`, the growth was 106%.

As for `CN1CCN(C(=S)S)CC1`, the growth is 101%.

Turning to `O=c1[nH]c(=O)c2cc(Cl)cc(Cl)c2[nH]1`, the growth is 96.7%.

As for `CCOP(=O)(NC(c1ccccc1)c1ccccc1)OCC`, the growth is 114%.

As for `Cc1ccc2nc(N)nnc2c1`, the growth is 105%.

On to `NC(=S)N/N=C/c1ccc(Cl)cc1`, for which the growth was 109%.

As for `CC(=O)C1C(=O)C(=O)N(c2ccc(Cl)c(Cl)c2)C1=O` (configuration not stated), the growth is 101%.

`CN1CCCN(C(c2ccccc2)c2ccc(Cl)cc2)CC1` (configuration not stated): the growth is 106%.

Regarding `c1ccc(-c2ccc3ccccc3c2)cc1`, the growth is 95.4%.

Regarding `CCOC(=O)C(C#N)=C1CCN(C)CC1`, the growth was 103%.

`Ic1cccs1`: the growth was 98.5%.

In the case of `O=C(O)c1cccc(-n2ncc(Cl)c(Cl)c2=O)c1`, the growth was 97.2%.

As to `CCCCn1cnc2c(=O)[nH]cnc21`, the growth is 95.7%.

With `CC(=O)N(C(C)=O)c1ccc(C)cc1`, the growth was 91.4%.

Take `CCNCC(C)(C)O`: the growth was 102%.

On to `COc1cc(C(=O)NC(=S)NCc2ccncc2)cc(OC)c1OC`, for which the growth is 99.3%.
